Bioassay records deposited in PubChem by National Center for Advancing Translational Sciences (NCATS).
Shown are actives, neighbours in structure and some others; about 17% of the full set was active somewhere.
DT40 TDP1 CPT = growth inhibition of DT40 Tdp1-/-;hTDP1 cells with camptothecin (screen for TDP1 inhibitors) | chicken DT40 Tdp1-/-;hTDP1 cells + 20 nM CPT, ATP luminescence, 48 h | AID 686979 | 420,000 tested, 12% active | Potency, µM (series often up to 46.2 µM), for inactives: at the highest dose activity change, negative = growth inhibition, most hits filed as inhibitors; note: % is set by controls: 0 for no effect and ±100 for the full control effect; nearly all actives have a fitted effect of over 55% in size
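Chicken DT40 Tdp1-/- cells complemented with human TDP1, 400 cells/well, exposed to compounds plus 20 nM camptothecin for at least 48 h at 37 C; viability read as ATP content by CellTiter-Glo luminescence.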
HT1080NT lethal = kills 2HG-producing HT-1080-NT fibrosarcoma cells. HT-1080-NT fibrosarcoma viability, CellTiter-Glo ATP luminescence, 48 h. Potency, µM (series often up to 46.1 µM), for the others: top-dose activity, negative = less viability, actives largely listed as cytotoxic. 360,000 tested, 1.6% active. AID 686970;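 note: NT is the 2HG producing partner of a matched IDH1 knockdown line; 0% = DMSO-treated cells and -100% = media-only wells without cells; nearly all actives have a fitted effect of over 55% in size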
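Read-out is CellTiter-Glo luminescence after 10 minutes at room temperature, following 48 hours' compound treatment of HT-1080-NT cells (750 cells/well, RPMI, 5% FBS, 37 degrees C).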
TDP1 cell noCPT = qHTS for Inhibitors of human tyrosyl-DNA phosphodiesterase 1 (TDP1): qHTS in cells in absence of CPT. DT40 Tdp1-/- hTDP1 cells, no CPT, ATP luminescence, 48 h. Potency, µM (doses to about 46.2 µM), inactives show at the top dose activity change, negative = growth inhibition, most hits filed as inhibitors. 420,000 tested, 15% active; note: % is set by controls: 0 for no effect and ±100 for the full control effect; nearly all actives have a fitted effect of over 55% in size
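Stably hTDP1-transfected Tdp1-null chicken DT40 cells were treated with library compounds minus camptothecin and grown for at least 48 hr at 37 °C, after which cellular ATP was quantified by luminescence.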
TGFb inhibitor = TGF-b pathway inhibition. AID 588855. HepG2 CAGA-GFP TGF-b/SMAD3 reporter, GFP fluorescence, 18 h; TGF-beta stimulated, 500 pg/mL final. Potency, µM (top dose mostly 46.1 µM), for the others: at the highest dose activity, negative = inhibition, most hits filed as inhibitors. 410,000 tested, 1.2% active; note: % is set by controls: 0 for no effect and ±100 for the full control effect; nearly all actives have a fitted effect of over 65% in size
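First, reporter cells (HEPG2 CAGA-GFP) rested 2 h at 37 degrees C. Next, compounds were pinned in and TGF-beta added to 500 pg/mL final. After 18 h, GFP was imaged per cell and summed per well.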
HepG2 viability = counter-screen for TGF-b inhibitors: cytotoxicity in HepG2 cells; Potency, µM (highest dose often 46.1 µM), for inactives: top-dose activity change, negative = cytotoxicity, usual class: cytotoxic; HepG2 CAGA-GFP viability, ATP luminescence, 18 h; 410,000 tested, 0.76% active; AID 588856
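HepG2 CAGA-GFP cells (1000/well, DMEM with 1% FBS) received compound, then TGF-beta at 500 pg/mL final, and were incubated 18 hours at 37 degrees C. Viability was read by CellTiter-Glo luminescence. Media-only wells were set as complete cell-killing and DMSO as no toxicity.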
HT1080 IDH1KD tx = kills HT-1080 cells with IDH1 knockdown. HT-1080 IDH1 knockdown viability, ATP luminescence, 48 h. Potency, µM (series often up to 46.1 µM), for the others: top-dose activity, negative = toxicity, most hits filed as cytotoxic. 360,000 tested, 2% active;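 note: 0% = DMSO wells and -100% = cell-free medium wells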
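After a 2 h attachment period, IDH1KD HT-1080 cells took pin-transferred compound for 48 h at 37 °C; ATP-based luminescence after 10 min room-temperature reagent incubation reported viability.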
The depositor's hits bear a star; ? = inconclusive; . = no result given; [ ] = dose if it differs, or a comment. Calls come from the whole dose curve; as a rule, active = well fitted curve in the direction sought with a large enough effect; inconclusive = small, poorly fitted or top-dose-only effect, or another doubt; inactive = no such curve, though single readings can be large; an effect the other way counts as inactive or inconclusive. Potency is the fitted concentration of half-maximal effect.

SMILES	DT40 TDP1 CPT	HT1080NT lethal	TDP1 cell noCPT	TGFb inhibitor	HepG2 viability	HT1080 IDH1KD tx
COC(=O)c1c2[n+](cc3cc(OC)c(OC)cc13)CCc1cc(OC)c(OC)cc1-2	18µM*	21%	21µM*	5%	-44%	10%
COc1ccc(CNC(=O)Cn2c(SCC(=O)Nc3ccc(C)c(C)c3)nc3ccccc32)cc1	?	.	4.6µM*	16%	-21%	.
CCCCCn1c(=O)c(C(=O)Nc2cnccn2)c(O)c2ccccc21	4.1µM*	-16%	2.9µM*	?	5%	-26%
O=C1NCN(c2ccccc2)C12CCN(CC1COc3ccccc3O1)CC2 (configuration not stated)	-3%	.	-20%	.	.	.
CCOC(=O)n1c(=O)oc2ccc(Cl)cc21	-20%	-5%	-18%	1%	-28%	?
C[C@]12CC[C@@H](O)CC1=CCC1C2CC[C@@]2(C)C1CC[C@@H]2N (some centres not stated)	?	7%	21µM*	3%	3%	14%
O=C(NCc1cccnc1)C1CCN(S(=O)(=O)c2cc([N+](=O)[O-])ccc2Cl)CC1	?	0%	18µM*	-5%	-1%	-15%
CN1/C(=C\C=C2C(=O)NC(=O)NC2=O)C(C)(C)c2ccccc21	?	?	-28%	100%	-3%	?
CCOC(=O)c1ccc(NC(=O)Nc2ccc3c(c2)OCCO3)cc1	?	?	?	39%	-48%	?
CC(=NCCN1CCCCC1)c1c(O)[nH]c(=O)[nH]c1=O	-17%	-7%	-3%	-33%	-6%	-7%
C=CCC1([C@@H](C)CCC)C(=O)NC(=O)NC1=O	?	-10%	?	-6%	-2%	5%
COC(=O)C1=C(c2ccc(OC(F)(F)F)cc2)C[C@@H]2CC[C@H]1N2C(=O)NCCCOC(C)C	?	-3%	?	-17%	-7%	1%
O=P(/C=C1\OCc2ccccc21)(Oc1ccccc1)Oc1ccccc1	?	-3%	?	.	.	-1%
Cc1nnc(NC(=O)c2cccn(Cc3ccccc3F)c2=O)s1	3%	.	-1%	-1%	-3%	.
CCOc1ccc(NC(=S)NC2CC3CCC(C2)N3Cc2ccco2)cc1 (configuration not stated)	?	-13%	?	-6%	-19%	-5%
C=CCn1c(O)c(C=Nc2ccc(OC)cc2C)c(=O)[nH]c1=O	-12%	0%	-3%	-2%	-5%	-3%
CS(=O)(=O)c1ccc(C(=O)C2C(=O)CCCC2=O)c([N+](=O)[O-])c1	-30%[92.5 µM]	.	?	.	.	.
CN(Cc1cccc(-c2ccncc2)c1)C(=O)Oc1ccccc1Cc1ccccc1	?	18µM*	16µM*	.	.	13µM*
CCN(CC)C(=O)c1ccc(NC(=O)c2ccc(-n3cncn3)c([N+](=O)[O-])c2)cc1	-29%	6%	?	-5%	0%	17%
CNP1(NC)=NC(C(F)(F)F)=NC(C(F)(F)F)=N1	-13%	0%	3%	1%	-9%	-1%
CCC(C(=O)c1ccccc1)P(=O)(NN)c1ccccc1 (configuration not stated)	-5%	-14%	-10%	-6%	-31%	-4%
CC(=NCCO)c1c(O)n(C2CCCCC2)c(=O)[nH]c1=O	-15%	14%	-15%	?	-9%	8%
CN1C(=O)c2ccccc2Sc2ccc(NC(=O)c3ccc(C(F)(F)F)cc3)cc21	4.6µM*	.	2.9µM*	-1%	-5%	.
COc1cc([C@@H]2c3cc4c(c(O)c3C[C@H]3COC(=O)[C@@H]32)OCO4)cc(OC)c1OC	0.16µM*	.	0.13µM*	?	5%	.
CS(=O)(=O)c1ccc(C(=O)N2CCC(C(=O)O)(c3ccccc3)CC2)cc1	0%	7%	-2%	19%	-9%	-1%
SMILES	DT40 TDP1 CPT	HT1080NT lethal	TDP1 cell noCPT	TGFb inhibitor	HepG2 viability	HT1080 IDH1KD tx
CCN1/C(=C/C=C/C2=[N+](CC)c3ccccc3C2(C)C)C(C)(C)c2ccccc21	0.15µM*	9.2µM*	0.13µM*	?	-79%	10µM*
CC1CCC(C(C)C)C(OC(=O)Cn2c(COc3ccccc3)[n+](C)c3ccccc32)C1 (configuration not stated)	0.58µM*	12µM*	1µM*	13µM*	20µM*	12µM*
C#CC(C)(CC)NC(=O)Cn1nnc(-c2ccc(OCc3ccccc3C)cc2)n1 (configuration not stated)	?	.	?	?	-29%	.
CO[C@H]1C=CCCC=CC(=O)O[C@H]([C@H](C)C(=O)CCCC2CC(=O)NC(=O)C2)C(C)=C[C@@H](C)[C@@H]1O	16µM*	-5%	6.5µM*	.	.	-6%
CCCCN1CC(COCc2ccccc2)Oc2cccc(Oc3ccc(C(C)C)cc3)c2S1(=O)=O (configuration not stated)	10µM*	-1%	5.2µM*	-3%	4%	0%
COC(=O)C1=C(c2cc3ccccc3s2)C[C@@H]2CC[C@H]1N2C(=O)N1CCCCC1	2.9µM*	?	6.5µM*	?	-7%	8.2µM*
CCCCCCn1c(=O)c(C(=O)Nc2cccc(C)n2)c(O)c2ccccc21	3.7µM*	4%	3.7µM*	-1%	5%	1%
COc1ccc(CCNCc2ccc3c(c2)n(C)c(=O)n3C)cc1	?	.	-32%	10%	5%	.
CC(C)(O)/C=C/C(=O)C(C)(O)C1C(O)CC2(C)C3CC=C4C(C=C(O)C(=O)C4(C)C)C3(C)C(=O)CC12C (configuration not stated)	0.037µM*	0.65µM*	0.016µM*	?	-57%	0.15µM*
